In all, about 310,000 compounds went through this assay and about 18,000 (5.8%) were called active. Inconclusive results (about 22%) are left out. This excerpt belongs to a sample that is enriched for actives. A number with no mark means an inactive call. The call rests on the fitted dose curve; in most records, active means well fitted inhibition curve with a large enough effect; inconclusive means small, poorly fitted or top-dose-only effect, or another doubt; inactive means no such curve, though single readings can be large or run the other way.
test: Primary qHTS for delayed death inhibitors of the malarial parasite plastid, 48 hour incubation; settings: P. falciparum luciferase growth in erythrocytes; series mostly up to 28.7 µM; activity change, negative = inhibition: at the top concentration
Description: The goal of this screen is to discover new antimalarial compounds that act by inhibiting the development of the apicoplast in the malarial parasite Plasmodium falciparum. The biochemical processes that make this organelle essential for erythrocytic stage parasites are not well understood. However, antibiotics such as azithromycin and tetracycline, which target the apicoplast translational machinery, have a potent antimalarial effect.
We have developed a cell-based assay that measures parasite growth based on the expression of an integrated copy of a firefly luciferase reporter. To detect small molecules that cause this "delayed death" phenotype, erythrocytes infected with the luciferase-expressing parasites were incubated with compounds for either one or two generations, corresponding to 48 and 96 hours, respectively. Compounds that inhibit parasite growth in the second generation, but not the first, should be enriched in antimalarials that target the apicoplast. Growth inhibition is detected by a decrease in luciferase activity.
Assay Provider: David Fidock and Eric Ekland, Columbia University
Keywords: NIH Roadmap, MLPCN, MLI, MLSMR, qHTS, NCGC, qHTS, malaria, luciferase, viability
Four microliters of culture medium (RPMI 1640 with 0.5% w/v Albumax (GIBCO), 24 mM sodium bicarbonate and 10 ug/mL gentamycin) were dispensed by a Multi-drop Combi into white solid 1536-well plates (Grenier) and 23 nL compound was added by a pin tool. Four microliters of infected erythrocytes (2% hematocrit, 0.1% parasitemia final concentration) in culture medium were dispensed and the plates incubated for 48 hours at 37 C in 5% CO2. Two microliters of luciferase detection reagent was added and luminescence was detected by a ViewLux (PerkinElmer) reader.
On the % scale 0 is the no-effect control and ±100 the full control effect; potency means the concentration at half of the fitted maximal effect.

SMILES	activity change, negative = inhibition	Potency
CCCCn1c(SCC(=O)N2CCC(C(=O)OCC)CC2)nc2cc(S(N)(=O)=O)ccc21		13.1 µM (active)
O=C(c1ccco1)N1CCN(C(=O)c2cc(-c3ccccc3F)no2)CC1	35.4%	
Cc1ccc(SCC(=O)NNC(=O)c2ccc(S(C)(=O)=O)cc2)cc1	34.9%	
CCCOc1ccc(C(=O)CCC(=O)OC(C)C(=O)Nc2ccc(NC(C)=O)cc2)cc1 (configuration not stated)	20.9%	
Cn1c(=N)n(CC(O)c2ccccc2)c2ccccc21 (configuration not stated)	80.1%	
c1ccc(-n2ncc3c(N4CCCC4)ncnc32)cc1	9.64%	
C=CCCC(=O)Nc1nc(C)c(-c2csc(Nc3ccc(Cl)cc3)n2)s1		1.47 µM (active)
COCC(=O)N1CCCC(C(=O)c2ccc(C(F)(F)F)cc2)C1 (configuration not stated)	-0.209%	
O=C(Nc1ccc([N+](=O)[O-])cc1)OCCc1ccccn1	40.9%	
Cc1cc(C)nc(-n2nc(C)cc2NC(=O)c2ccc(F)cc2F)n1		10.4 µM (active)
CCN(CC(=O)N1CCCC1)S(=O)(=O)c1ccc(F)cc1	78.3%	
O=C(NCCCO)c1cc2c([nH]c3ccccc32)c(-c2ccc(F)cc2)n1		9.28 µM (active)
CS(=O)(=O)c1sc(C(=O)NC(=S)Nc2ccc(OC(F)(F)F)cc2)c2c1C=CCC2		2.62 µM (active)
CN(CC(=O)Nc1ccc(F)c(F)c1F)C(=O)C1CC(=O)N(C2CCCC2)C1 (configuration not stated)	6.58%	
CC(CN1CCOCC1)c1ccccc1 (configuration not stated)	-5.89%	
CN(CC(=O)NCCN1CCOCC1)S(=O)(=O)c1ccc(F)cc1	-3.21%	
CN(C(=O)COc1ccccc1)c1nnc(-c2ccncc2)s1	10.5%	
Cn1ncc(Br)c1C(=O)NC1CCCC1	104%	
Cn1cc(C(=O)NCc2ccccc2F)cn1	9.58%	
C/C(=N/NC(=O)CN1CCN(S(=O)(=O)c2ccc(Br)cc2)CC1)c1ccncc1	0%	
O=c1c2ccccc2cnn1Cc1n[nH]c(=S)n1-c1ccccc1F	8.03%	
Cc1cc(C)c(S(=O)(=O)c2cc(F)ccc2C)c(=O)[nH]1	23.4%	
CCCC[C@@H]1CN=C(N)N1CCc1cc(C(F)(F)F)cc(C(F)(F)F)c1		5.22 µM (active)
COCCNC(=O)CN(C(=O)CCC(=O)Nc1cc(C)on1)c1ccc(C)cc1C	-0.34%	
Cc1ccc(S(=O)(=O)CC(=O)NC(C)c2ccccc2)cc1 (configuration not stated)	21.6%	
CC1CCCCC1NC(=O)COC(=O)Cc1ccc(Cl)cc1 (configuration not stated)	12.1%	

SMILES	activity change, negative = inhibition	Potency
CNC(=O)NC(=O)C(C)N1CCN(C/C=C/c2ccccc2)CC1 (configuration not stated)	-4.98%	
Cc1cccc(NS(=O)(=O)c2ccc([N+](=O)[O-])cc2)n1	-2.21%	
COc1ccc(C2=NN(C(=O)CCC(=O)O)C(c3cccs3)C2)cc1OC (configuration not stated)	-8.8%	
CS(=O)(=O)c1ccccc1C(=O)Nc1ccc2sccc2c1	8.68%	
O=[N+]([O-])c1ccc(Oc2ccc(F)cc2Br)c2ccncc12		14.7 µM (active)
CCCCCNC(=O)C1c2ccccc2Oc2ccccc21	-2.43%	
CN1CCc2nc(SC(C(=O)O)c3ccccc3)c(C#N)c(-c3cccs3)c2C1 (configuration not stated)	-13.9%	
O=C(Nc1ccc(Sc2ccc(Br)cc2)cc1)c1ccco1		2.33 µM (active)
NS(=O)(=O)c1ccc(CCNC(=O)COC(=O)COc2cccc(C(F)(F)F)c2)cc1	-11.2%	
CCCCn1c(N)c(N(CC(C)C)C(=O)CN(C)S(=O)(=O)c2ccc(F)cc2)c(=O)[nH]c1=O	-18.4%	
O=C(O)COCC(=O)NCc1csc2ccc(Cl)cc12	32.3%	
CCCc1cc(=O)oc2c(C)c(OC(C)C(=O)NCC(O)c3ccccc3)ccc12 (configuration not stated)	-26.5%	
Cc1cc(S(=O)(=O)NCc2ccccn2)c(Cl)cc1Cl	-17.7%	
CC(C)CCN1CCN=C1N(C)C	37%	
CCCCn1c(N)c(N(CC(C)C)C(=O)c2cnc(C)cn2)c(=O)[nH]c1=O	6.65%	
C=CCn1c(CNS(=O)(=O)c2ccc(Br)cc2)nnc1SC	68.4%	
Cc1c(C(=O)N2CCN(c3ccc(F)cc3)CC2)oc2c1C(=O)CCC2	15.9%	
Cc1cc(=O)n2nc(N3CCC(C(=O)Nc4c(F)c(F)c(F)c(F)c4F)CC3)sc2n1	-2.44%	
Cc1ccc(N(C(=O)Cc2cccs2)C(C(=O)NCC2CCCO2)c2ccncc2)cc1 (configuration not stated)	-1.9%	
CCOc1ccc(-n2c(O)c(/C=N/c3ccnn3Cc3ccncc3)c3ccccc3c2=O)cc1	-28.1%	
O=C(CC(c1ccccc1)c1cc(Cl)ccc1O)NCCN1CCOCC1 (configuration not stated)	47.7%	
O=C(Nc1ccc(S(=O)(=O)NCC2CCCO2)cc1)c1ccc(F)cc1 (configuration not stated)	-4.09%	
Cc1ccc(C(c2nnnn2C(C)(C)C)N2CCc3ccccc3C2)cc1 (configuration not stated)	3.97%	
CC(CCc1ccccc1)NC(=O)c1cnc(Cl)c(Cl)c1 (configuration not stated)	5.45%	
Cn1c(=O)c2c(nc(NCCNC(=O)c3ccco3)n2Cc2ccccc2F)n(C)c1=O	-25.8%	
COc1ccc(S(=O)(=O)Nc2cc(C)on2)cc1NC(C)=O	-8.24%	

SMILES	activity change, negative = inhibition	Potency
CC[C@@H]1Cc2cc(O)ccc2C2=C1c1ccc(O)cc1C[C@H]2CC		11.7 µM (active)
COC(=O)c1ccc(NCC(=O)N2CCCCCC2)cc1	190%	
COC(=O)C1C(=O)NCC1c1ccc(OC)cc1 (configuration not stated)	23.4%	
O=S(=O)(NCCS(=O)(=O)N1CCN(c2ccccc2)CC1)c1ccc(F)cc1	-19.3%	
CCOC(=O)c1cc(-c2ccccc2C)n(Cc2cc(C)no2)n1	-12.3%	
O=C(Nc1nc2ccc([N+](=O)[O-])cc2s1)c1ccncc1	-30.6%	
CCc1ccc2nc(N(CCCN(C)C)C(=O)c3ccc4c(c3)OCCO4)sc2c1		3.29 µM (active)
COc1ccccc1-n1ccnc(SCC(=O)NC2CCCCC2)c1=O	-14.1%	
CC(=O)Nc1ccc(NC(=O)CSc2nnnn2C2CCCCC2)cc1	0.533%	
COc1ccc(C(CNC(=O)COc2ccccc2OC)N2CCCCC2)cc1 (configuration not stated)	-3.54%	
O=C(CCNS(=O)(=O)c1cccs1)N1CCN(c2ccc(F)cc2)CC1	2.81%	
O=C(Nc1ccc(S(=O)(=O)N2CCCCC2)cc1)C1CC(=O)N(c2ccc(F)cc2)C1 (configuration not stated)		5.22 µM (active)
CC(C)(C)c1ccc(C(CC(=O)O)NS(=O)(=O)Cc2ccccc2)cc1 (configuration not stated)	20.6%	
CC(C)NC(=O)COCc1cc(-c2ccc3c(c2)OCO3)on1	41.4%	
CCOC(=O)Cc1csc(NC(=O)C(C)(C)C)n1	34.9%	
CC(C)c1ccc(N(C(=O)c2ccco2)C(C(=O)NC2CCCC2)c2cccnc2)cc1 (configuration not stated)		9.28 µM (active)
Cc1ccccc1-c1cc(C(=O)NCC2CC2)n(CC2CC(c3cccnc3)=NO2)n1 (configuration not stated)	-6.01%	
O=C(Nc1ccccn1)C1CCN(S(=O)(=O)c2ccc3c(c2)OCCO3)CC1	114%	
O=C(CC1NCCNC1=O)Nc1ccc(Oc2ccccc2)cc1 (configuration not stated)	34.8%	
CCOC(=O)c1cc(=O)c2ccc(OCc3ccccc3)cc2o1	31.1%	
CC(C)N(C(=O)COC(=O)c1ccccc1C(=O)N1CCN(c2ccc(F)cc2)CC1)C(C)C	-3.05%	
O=C(Nc1ccc(NC(=O)c2ccc3c(c2)OCO3)cc1)c1cccc(Cl)c1	-18.9%	
Cc1ccc(-n2c(Cc3cccs3)nnc2SCC(=O)OC(C)C)cc1		11.7 µM (active)
CCC(=O)NC(=S)Nc1ccc(NC(=O)c2ccco2)c(Cl)c1	10.8%	
N#CCSc1nn(-c2ccc(F)cc2)c(=S)s1		5.86 µM (active)
COC(=O)CSc1nc2ccccc2c(=O)n1Cc1ccccc1	13.8%	

SMILES	activity change, negative = inhibition	Potency
Cc1ccc(NC2CCCN(C(=O)CCc3cn[nH]c3)C2)cc1C (configuration not stated)	-0.298%	
CCOc1ccc(NC(=O)CCC(=O)NNC(=O)NC2CCCCC2)cc1	-21.8%	
CCOC(=O)C1=C(COC(=O)[C@H](C)NS(=O)(=O)c2ccccc2F)NC(=O)NC1C (some centres not stated)	-17.8%	
Cc1ccc(C)c(OCc2cc(C(=O)N3CCN(c4cnccn4)CC3)no2)c1	-12.7%	
COc1ccc(Oc2cn[nH]c2-c2ccc(OC)cc2O)cc1		6.57 µM (active)
O=C(NCCc1ccco1)C(=O)NCCC1CCCCN1S(=O)(=O)c1ccccc1 (configuration not stated)	-21.1%	
COc1cccc(CNCc2ccc3c(c2)OCO3)c1	-0.266%	
COc1ccc(C(=O)NC2CCN(C(=S)Nc3ccccc3)CC2)cc1	-12.9%	
CCCOc1ccc(C(=O)NCCc2ccccc2)cc1	252%	
CCCNC(=O)c1ccc(N2CCC3(CC2)CC(c2cccc(Br)c2)=NO3)c(NC(=O)c2ccco2)c1		0.738 µM (active)
O=C(N/N=C/c1c[nH]c2ccccc12)c1ccccc1O	-19.7%	
C[C@H](NC(=O)C1CC(=O)N(c2ccc3c(c2)OCCO3)C1)C(=O)N1CCC(C(=O)O)CC1 (some centres not stated)	-18.3%	
CCOc1cc(C(C(=O)NCC2CCCO2)N(C(=O)Cn2nnc3ccccc32)c2cccc(OC)c2)ccc1O (configuration not stated)	-23.6%	
CCC(C)(C)n1nnnc1C(c1cccs1)N1CCN(c2nc3ccccc3s2)CC1 (configuration not stated)		11.7 µM (active)
COc1cccc(OC)c1C(=O)NC(=S)Nc1ccc(N2CCOCC2)c(Cl)c1		14.7 µM (active)
COc1ccc(OCC(=O)Nc2cc(C)c(Cl)cc2OC)c([N+](=O)[O-])c1	36%	
COc1cc([N+](=O)[O-])ccc1NC(=O)COC(=O)CCOc1ccc(C)cc1	-17.7%	
C/C(=N\NC(N)=S)c1ccncc1		3.29 µM (active)
O=C1c2ccccc2C(=O)N1c1cccc2ccccc12	-4.37%	
Cc1c(C)n2c(SCC(=O)NC3CCCC3)nnc2[nH]c1=O	-5.51%	
CC(C)c1ccc(/C=C2\NC(=O)NC2=O)cc1	34.2%	
CN1CCN(CCCNC(=O)c2ccc(/C=C3\Oc4ccccc4N(Cc4ccc(Cl)cc4)C3=O)cc2)CC1		1.65 µM (active)
Cc1ccc2c(c1)N(CC(=O)N1CCOCC1)C(=O)CO2	17.2%	
COc1ccc(OCC(=O)OCC(=O)Nc2ccc(S(=O)(=O)N3CCCCC3)cc2)cc1	-10.4%	

Reference: PubChem BioAssay AID504832 (National Center for Advancing Translational Sciences (NCATS), 2011)
